Screening results (PubChem BioAssay)
PLK1 PBD block = blocks phosphopeptide binding to human PLK1 polo-box domain; P53350; Plk1 PBD binding of FITC phosphopeptide, fluorescence polarization; Potency, µM, usual class: inhibitors; actives 2.8% (n = 360,000); AID 720504; also: series mostly up to about 57 µM; nearly all actives have a fitted effect of over 65% in size
BAZ2B inh = blocks human BAZ2B | Q9UIF8 | Potency, µM (doses to about 114 µM), most hits filed as inhibitors | AlphaScreen BAZ2B-H3K14Ac peptide displacement | actives 4.4% (n = 360,000); also: nearly all actives have a fitted effect of over 60% in size
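BAZ2B (50 nM) with biotin-H3(5-23)K14Ac peptide (50 nM) in PBS pH 7.4, 0.01% Tween-20, preformed 30 min, then compound 30 min at room temperature; top concentration 110uM. AlphaScreen streptavidin donor/nickel chelate acceptor beads (10 ug/mL final), 20 min dark, signal read.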
HP1b binding inh = HP1-beta chromodomain-methylated histone interaction inhibition; Potency, µM (doses to about 114 µM), most hits filed as inhibitors; AID 540317; actives 0.56% (n = 390,000); AlphaScreen HP1-beta / biotin-H3K9me3 peptide binding; also: nearly all actives have a fitted effect of over 70% in size
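Compound inhibition of the preformed complex between 50 nM HP1-beta and 50 nM biotinylated H3K9me3 peptide was read by AlphaScreen. Buffer was PBS pH 7.4 with 0.01% Tween-20. Incubations ran 30 min at room temperature, with 10 ug/mL donor/acceptor beads.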
VDR inhibitor = blocks the human vitamin D receptor | actives 0.93% (n = 400,000) | Potency, µM, usual class: inhibitors | P11473 | VDR-SRC2-3 peptide fluorescence polarization, 2 h
Target sequence (P11473 whole entry, looked up): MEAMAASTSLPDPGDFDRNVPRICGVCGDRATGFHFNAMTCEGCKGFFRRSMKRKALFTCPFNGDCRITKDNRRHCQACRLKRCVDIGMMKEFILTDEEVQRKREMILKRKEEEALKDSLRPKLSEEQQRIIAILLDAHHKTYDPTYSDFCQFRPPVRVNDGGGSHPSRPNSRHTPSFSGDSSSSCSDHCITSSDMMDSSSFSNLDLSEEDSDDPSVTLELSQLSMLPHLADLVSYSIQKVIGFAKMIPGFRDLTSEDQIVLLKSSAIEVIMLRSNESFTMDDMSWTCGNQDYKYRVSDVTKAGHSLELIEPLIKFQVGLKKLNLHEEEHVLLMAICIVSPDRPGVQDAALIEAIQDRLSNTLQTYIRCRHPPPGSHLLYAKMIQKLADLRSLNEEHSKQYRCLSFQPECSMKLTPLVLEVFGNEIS
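Fluorescence polarization assay of small-molecule disruption of VDR binding to coregulator peptide SRC2-3. Compounds and controls pin-transferred, then read after 2 h incubation at ambient room temperature.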
JMJD2A Tudor = JMJD2A Tudor domain (human) inhibition; O75164; AlphaScreen JMJD2A-Tudor / H3K4me3 peptide binding; AID 504339; actives 4.4% (n = 390,000); Potency, µM (top dose mostly 114 µM), actives largely listed as inhibitors; also: nearly all actives have a fitted effect of over 50% in size
G9a block = G9a (human) methyltransferase inhibition; G9a H3K9 monomethylation, AlphaScreen, 2 h; Potency, µM (titrated, usually from 102 µM), usual class: inhibitors; Q96KQ7; actives 8.8% (n = 350,000); AID 504332; also: nearly all actives have a fitted effect of over 75% in size
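AlphaScreen detection with an anti-monomethyl H3K9 antibody quantified product after a 2 h room-temperature reaction containing 500 nM biotinylated H3K9 peptide, 20 µM SAM and 20 nM enzyme, which had been preincubated 15 min with compound.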
Large screens that a line does not name were inactive. This is a sample that favours compounds with a hit; in the whole collection about 11% have one here. Calls follow the shape of the dose curve; as a rule, active = well fitted curve in the direction sought with a large enough effect; inconclusive = small, poorly fitted or top-dose-only effect, or another doubt; inactive = no such curve, though single readings can be large; an effect the other way counts as inactive or inconclusive.

O=C(O)c1ccc2c(c1)C(=O)N([C@H](Cc1c[nH]c3ccccc13)C(=O)O)C2=O	none (no result: PLK1 PBD block, HP1b binding inh, VDR inhibitor)
C=CCN(CC=C)C(=S)NC(=O)/C=C/c1ccccc1	PLK1 PBD block 15µM, HP1b binding inh inconclusive, VDR inhibitor 20µM, JMJD2A Tudor 22µM
Cc1cc(C(=O)N/N=C/c2c(CO)cnc(C)c2O)c2ccccc2n1	BAZ2B inh 25µM, JMJD2A Tudor 50µM
O=C(CCSc1ccc(Cl)cc1)NCc1ccccn1	none
COCCNC(=O)C1(C)CCCN(CCC(=O)c2ccc(Br)cc2)C1 (stereo not given)	PLK1 PBD block 9.5µM (no result: BAZ2B inh, HP1b binding inh, VDR inhibitor, JMJD2A Tudor, G9a block)
O=C(ONc1ccc(N=NC(=O)c2ccccc2O)cc1)c1ccccc1	PLK1 PBD block inconclusive, BAZ2B inh 10µM, JMJD2A Tudor inconclusive, G9a block inconclusive
CC(C)CC(=O)Nc1ccc(C(=O)NNC(=S)NC(=O)C2CCCCC2)cc1	JMJD2A Tudor 89µM, G9a block inconclusive
Cc1ccc(S(=O)(=O)N2CCC(C(=O)OC(C)C(=O)N(C)c3ccccc3)CC2)cc1C (stereo not given)	none
COC(=O)c1c(-c2cccs2)csc1NC(=O)COc1c(C)ccc(C)c1C	BAZ2B inh inconclusive, HP1b binding inh inconclusive, VDR inhibitor 22µM, JMJD2A Tudor 79µM, G9a block 1.4µM (no result: PLK1 PBD block)
COc1ccc(C2Nc3ccccc3C(=O)N2Cc2cccc3ccccc23)cc1COc1ccc(NC(C)=O)cc1 (stereo not given)	JMJD2A Tudor 79µM (no result: PLK1 PBD block, BAZ2B inh, HP1b binding inh, VDR inhibitor, G9a block)
COc1ccc(CNC(=O)CSc2nc3ccc(OC)cc3[nH]2)cc1	none
CN(C1CCCCC1)S(=O)(=O)c1ccc2c(c1)c(=O)c(C(=O)N1CCN(c3ccccc3F)CC1)cn2C	none (no result: PLK1 PBD block, BAZ2B inh)
Cc1ccc2c(c1)c(-c1csc(N)n1)c(C)n2C	BAZ2B inh inconclusive, HP1b binding inh inconclusive, JMJD2A Tudor inconclusive, G9a block 45µM
CC1(C(=O)Nc2cccc(NS(C)(=O)=O)c2)CCN1CCc1ccccc1 (stereo not given)	none (no result: BAZ2B inh, HP1b binding inh, VDR inhibitor, JMJD2A Tudor, G9a block)
COc1ccccc1-n1cc(-c2ccc(C)cc2)[nH]c1=S	BAZ2B inh inconclusive, JMJD2A Tudor inconclusive, G9a block inconclusive
CCOc1ccccc1-c1n[nH]c(=S)o1	BAZ2B inh inconclusive, JMJD2A Tudor 40µM, G9a block 1.8µM
O=C(Nc1ccc(N2CCCC2)cc1)c1ccc(Cl)cc1Cl	none
COc1ccc(N2CCN(C(=O)Nc3cccc(C(F)(F)F)c3)CC2)cc1	BAZ2B inh inconclusive, JMJD2A Tudor inconclusive, G9a block 13µM
Cc1nn(Cc2ccc(F)cc2)c(Cl)c1/C=N/NC(=O)c1ccccc1	none
CC(=O)Nc1ccc(CC(=O)Nc2ccc3c(c2)OC2(CCCC2)O3)cc1	none (no result: BAZ2B inh, HP1b binding inh, VDR inhibitor, JMJD2A Tudor, G9a block)
COc1ccc(CNC(=O)CNC(c2ccccc2)c2ccccc2)cc1OC	none
Cn1c(=O)c2c(SCC(=O)N3CCOCC3)nc(-c3ccccc3Cl)nc2n(C)c1=O	none
Cc1ccc(N=Nc2cc(C)ccc2O)c(C)c1	BAZ2B inh 5.6µM, HP1b binding inh inconclusive, JMJD2A Tudor 45µM, G9a block 7.9µM
O=C(NCCCCNC(=O)C(F)(F)F)C(F)(F)F	none
CN1CCN(S(=O)(=O)c2cccc(C(=O)Nc3cc(C(F)(F)F)ccc3N3CCCC3)c2)CC1	G9a block 50µM
O=C(Nc1c(C(=O)N2CCN(c3ccccc3)CC2)oc2ccccc12)c1ccco1	BAZ2B inh inconclusive, JMJD2A Tudor inconclusive, G9a block inconclusive (no result: PLK1 PBD block)
COc1ccccc1Nc1nc(-c2sc(NC(=O)c3ccc([N+](=O)[O-])cc3)nc2C)cs1	BAZ2B inh inconclusive, G9a block 45µM (no result: PLK1 PBD block, HP1b binding inh, VDR inhibitor, JMJD2A Tudor)
O=C(CN1CCN(C(=O)C2CCCO2)CC1)Nc1ccc(F)cc1 (stereo not given)	none
Oc1c(CN2CCOCC2)cc(CN2CCOCC2)c(O)c1O	PLK1 PBD block 1.7µM, HP1b binding inh 6.3µM, VDR inhibitor 20µM, JMJD2A Tudor 11µM (no result: BAZ2B inh, G9a block)
COc1ccc(NC(=O)C(=O)NCC(c2cccnc2)N2CCc3ccccc3C2)cc1 (stereo not given)	BAZ2B inh 10µM, HP1b binding inh inconclusive, JMJD2A Tudor 40µM, G9a block 14µM (no result: PLK1 PBD block)
CC1CC(C)CN(S(=O)(=O)c2ccc(C(=O)Nc3nnc(C4CC4)o3)cc2)C1 (stereo not given)	BAZ2B inh inconclusive
CC(C)c1ccc(N(CCc2ccccn2)C(=O)C(C)(C)C)cc1	none (no result: BAZ2B inh, G9a block)
O=S(=O)(NCCc1csc(-c2cccc(F)c2)n1)c1cc(F)ccc1F	none (no result: PLK1 PBD block)
